Records with an inconclusive call do not appear. Entries that show only a call come without a potency. Activity calls are given as the source filed them. Calls follow the shape of the dose curve; as a rule, active = well fitted inhibition curve with a large enough effect; inconclusive = small, poorly fitted or top-dose-only effect; inactive = flat fitted curve, though single readings scatter.
Potency is read from the fitted curve at half-maximal effect.

This test has as its system Zika virus NS2B-NS3 protease. The experiment in a line: Primary screen GU AMC qHTS for Zika virus inhibitors (AID 1347154). Also: nearly all actives have a fitted effect of over 70% in size. Conditions: Zika NS2B-NS3 unlinked protease, AMC fluorogenic substrate; series mostly up to 54.1 µM. The source says: Avindra Nath, Ph.D., National Institute of Neurological Disorders and Stroke (NINDS), Bethesda, MD
Radhakrishnan Padmanabhan, Ph.D., Georgetown University (GU), Washington D.C.
Zika Virus causes congenital defects, including microcephaly and is associated with Guillain-Barre syndrome, eningoencephalitis and myelitis in infected adult. […] Using a target-based approach, we hope to establish a screening paradigm to uncover novel, cell-active NS2B-NS3 protease (Zika Virus) specific inhibitors from NCATS' collection of small molecules using qHTS.
Early Translation Branch (ETB)
National Center for Advancing Translational Sciences (NCATS), Rockville, MD
National Institute of Health (NIH), Bethesda, Maryland
Padmanabhan lab provided the NS2B hydrophilic domain and NS3 protease domain in a noncovalent complex used for the unlinked assay. Control compound aprotinin is obtained from Thermo Scientific (#78432; Waltham, Massachusetts). NS2B-NS3 AMC substrate (Bz-Nle-Lys-Arg-Arg-AMC; Nle-KRR-AMC) purchased from Bachem (#I-1995; Torrance, CA). Ac-VKTGKR-AMC purchased from Genscript or Bachem, Ac-FAAGKR-AMC purchased from Genscript, Ac-GLVKRR-AMC purchased from Genscript, Ac-LKKR-AMC purchased from Genscript.
GU AMC unlinked NS2B-NS3 protease qHTS protocol
Briefly, 3 microL of Zika virus unlinked NS2B-NS3 protease (25 nM for linked final concentration), in assay buffer (10 mM Tris-HCl pH 8.0 with 0.01% Tween 20) was dispensed into a 1,536-well solid-bottom black plate (Greiner Bio One, Monroe, NC). […] Plates were then read immediately on a ViewLux High-throughput CCD imager (PerkinElmer, Waltham, MA) equipped with standard UV fluorescence optics (340(30) nm excitation, 450(20) nm emission) then incubated (room temperature, protected from light) for 15 minutes (~20% conversion). The change in fluorescence intensity over the 15-minute reaction period was normalized against no-inhibitor and no-enzyme controls and the resulting percent inhibition data were fitted to a 4-parameter Hill equation. Aprotinin was used as the intraplate control.
Background: In qHTS, concentration-response curves come from the screen itself.
For `c1ccc2c(c1)CCc1ccccc1N2`, the Potency entry is “inactive”. In the case of `CO[C@@H]1[C@@H](O[C@@H]2O[C@H](C)[C@@H](O[C@H]3C[C@@](C)(O)[C@@H](O)[C@H](C)O3)[C@H](N(C)C)[C@H]2O)[C@@H](CC=O)C[C@@H](C)[C@@H](O[C@@H]2CC[C@H](N(C)C)[C@@H](C)O2)/C=C/C=C/C[C@@H](C)OC(=O)C[C@H]1OC(C)=O` it was “inactive”. The result for `CC(C)=CCNc1ncnc2c1ncn2[C@@H]1O[C@H](CO)[C@@H](O)[C@H]1O` reads “inactive”. The result for `CC1CC(=O)NN=C1c1ccc(NCC(C)(C)NCC(O)COc2cc(Cl)ccc2C#N)cc1` (stereo not given) reads “inactive”. As to `O=C1Nc2ccccc2C1(c1ccc(O)cc1)c1ccc(O)cc1`, the Potency result is “inactive”. For the compound `CCCCCCCCCCCCCCCCCCNC(=O)OC1CCN(C(=O)OC[C@H](COC(=O)N(Cc2cccc[n+]2CC)C(=O)c2ccccc2OC)OC)CC1`, the Potency result is “inactive”. In the case of `COc1ccc2nc(SCc3ncc(C)c(OC)c3C)[nH]c2c1` it was “inactive”. Take `CN1Cc2cc(C(=O)N3CCC(C4CCNCC4)CC3)ccc2NC(CC(=O)O)C1=O` (stereo not given): the Potency result was “inactive”. As to `CCOC(=O)OCC/C(SC(=O)OCC)=C(\C)N(C=O)Cc1cnc(C)nc1N`, the Potency entry was “inactive”.

`CCOC(=O)Oc1ccc(CCNC(=O)[C@H](CCSC)NC(C)=O)cc1OC(=O)OCC`: the Potency entry is “inactive”. For the compound `CC(C)C(=O)Nc1cccc(C(F)(F)F)c1`, the Potency result is “inactive”. In the case of `Cc1cc(=O)oc2cc(O[C@@H]3SC[C@@H](O)[C@H](O)[C@H]3O)ccc12` it was “inactive”; in that of `Nc1cccc2c(N)cccc12`, 36.9 µM (active). In the case of `COc1cc2c(cc1OC)CN(C(=O)[C@H](C)N[C@@H](CCc1ccccc1)C(=O)O)[C@H](C(=O)O)C2` it was “inactive”; in that of `O=C1CC2(CCCC2)CC(=O)N1`, “inactive”; in that of `CO[C@]1(NC(=O)CSC(F)F)C(=O)N2C(C(=O)O)=C(CSc3nnnn3CCO)CO[C@H]21`, “inactive”. The result for `CC[N+](CC)(CC)CCOC(=O)C(C1CCCC1)C1CCCC1` reads “inactive”.

With `CC(C)(C)C1CCC(CC2=C(O)c3ccccc3C(=O)C2=O)CC1` (stereo not given), the Potency result is “inactive”. The result for `CC(=O)OCC(=O)[C@@]1(O)CCC2C3CCC4=CC(=O)CC[C@]4(C)C3[C@@H](O)C[C@@]21C` (stereo not given in full) reads “inactive”.

As for `O=C1[C@@H]2[C@H]3CC[C@H](C3)[C@@H]2C(=O)N1CCCCN1CCN(c2ncccn2)CC1`, the Potency result is “inactive”. In the case of `CO/N=C(\C(=O)O)c1csc(NC(=O)CCl)n1` it was “inactive”; in that of `CC(=O)c1cc2ccccc2s1`, “inactive”; in that of `O=C(CO)[C@@H](O)[C@H](O)[C@@H](O)CO`, “inactive”. In the case of `COc1ccc(CCC(C)=O)cc1` it was “inactive”; in that of `O=[N+]([O-])c1cncn1CCN1CCOCC1`, “inactive”; in that of `CO[C@@]1(NC(=O)CSC[C@@H](N)C(=O)O)C(=O)N2C(C(=O)O)=C(CSc3nnnn3C)CS[C@@H]21`, “inactive”. In the case of `Cn1cc(S(C)=O)c(=O)c2ccc(F)cc21` (stereo not given) it was “inactive”; in that of `Nc1ccc(C(=O)N2CC3CC(CN(Cc4ccccc4)C3)C2)cc1`, “inactive”. Turning to `CC(C)(C)NCC(O)COc1ccccc1OCC1CCCO1` (stereo not given), the Potency result was “inactive”. The result for `Cc1ccc(/C=N/n2c(-c3ccccc3)csc2=S)cc1` reads “inactive”; that for `Cc1cccc(C)c1NC(=O)c1cc(S(N)(=O)=O)c(Cl)cc1O`, “inactive”; that for `CCOC(=O)c1ccc(OCCN2C[C@H](O)[C@@H](O)[C@H](O)[C@H]2CO)cc1`, “inactive”. The result for `CCOC(=O)C(O)c1ccccc1` (stereo not given) reads “inactive”; that for `OCc1c[nH]c2ccccc12`, “inactive”; that for `CCOC(=O)NNc1nncc2ccccc12`, “inactive”. The result for `CCCC(=O)O[C@]1(C(=O)COC(=O)CC)CC[C@H]2[C@@H]3CCC4=CC(=O)CC[C@]4(C)[C@H]3[C@@H](O)C[C@@]21C` reads “inactive”; that for `CCOC(=O)c1cc(=O)c2c(OCC(COc3cccc4oc(C(=O)OCC)cc(=O)c34)OC(=O)[C@@H](N)CCCCN)cccc2o1`, “inactive”. As to `O=C(O)c1ccc(OCCN2CCCCC2)cc1`, the Potency result was “inactive”. Take `Cc1onc(-c2ccccc2)c1C(=O)Cl`: the Potency result was “inactive”. In the case of `CCCCCCCCCCCCCCCCCCN(C)C` it was “inactive”.

(Values after PubChem BioAssay (NCATS).)
